About 83,000 compounds went through this panel and 20% of them were active in at least one assay; those are over-represented in the sample as a whole.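 Each cell line was grown in a 96-well plate and treated with one concentration of compound for 48 hours. Values below 10 were considered active.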 Calls of active or inactive are those of the source.

The assay relates to HL-60(TB) leukemia. Briefly: NCI-60 one-dose screen, 48 h (100 = growth as untreated, 0 = no growth, -100 = all killed). Conditions: 10 µM unless noted.
Turning to `CCCN1C(=O)N(CCC)C2C1NN=c1s/c(=C3\C(=O)N(C(C)C)c4ccccc43)c(=O)n12` (stereo not given), the growth is 0.788% (active).
Turning to `O=C(N/N=C/c1cccc([N+](=O)[O-])c1)c1ccc(Br)o1`, the growth is 103% (inactive).
For `CCOC(=O)CC[C@H](NC(=O)c1ccc(N(C)Cc2cnc3nc(N)nc(N)c3n2)c2ccccc12)C(=O)OCC`, the growth is 20.7% (inactive).
For `COc1ccc(-c2ccccc2)cc1-c1c(Nc2cc(Cl)cc(Cl)c2O)c(=O)c1=O`, the growth was -29.8% (active).
For the compound `COCCOCCOCc1n(Cc2ccc3ccccc3n2)c2ccccc2[n+]1Cc1ccc2ccccc2c1`, the growth was -68% (active).
Take `O=C(CCCOc1ccc(Br)cc1)Nc1ncc(Cc2ccc(F)cc2)s1`: the growth is 34.7% (inactive).
Under `CCCc1cc(=O)n2c(C(=O)Nc3ccc(F)cc3)c(C(=O)Nc3ccc(F)cc3)sc2n1` stands 106% [30 µM] (inactive); under `C(=N\Nc1ccccn1)/c1ccccn1`, 12.3% (inactive); under `COc1cc2c(c(Br)c1N)-c1cc(Br)c(N)cc1C2=O`, 88.9% (inactive).
As to `O=C1/C(=C\c2ccccc2)CN(C(=O)c2ccccc2F)C/C1=C\c1ccccc1`, the growth is 10.1% (inactive).
In the case of `CN(C)CCCC(=O)Nc1ccc(Cn2nnc3c2C(=O)c2nnn(Cc4ccc(NC(=O)CCCN(C)C)cc4)c2C3=O)cc1`, the growth was 8.78% (active).
`Oc1ccc(C#CCOc2ccccc2)cc1CNCCN(Cc1ccccn1)Cc1ccccn1`: the growth was -13.6% (active).
Turning to `COC(=O)Nc1ccc(-c2nc(-c3cccc(OC)c3)c(-c3ccnc(Br)c3)[nH]2)cc1`, the growth was 44.2% (inactive).
The figure for `CN1CCCN(CCNc2nccc(-c3c(-c4cccc(O)c4)nc4sccn34)n2)S1(=O)=O` is 69.2% (inactive); for `CN1CCN(Cc2ccc(NC(=O)c3ccc(C#Cc4c(N)ncc5ccc(F)cc45)cc3)cc2C(F)(F)F)CC1` it is -10.7% (active); for `NC(=O)c1cccc(-n2ccc3cc(NC(=O)Nc4cc(C(F)(F)F)cc(C(F)(F)F)c4)ccc32)n1` it is 39.3% (inactive).
Under `C=CCNC(=S)NNc1ccc([N+](=O)[O-])cn1` stands 87.2% (inactive); under `C#CCNC(=O)CC[C@]1(C)[C@H]2CC[C@@H]3[C@@H]([C@@](C)(O)CCC=C(C)C)CC[C@@]3(C)[C@]2(C)CC[C@H]1C(=C)C`, -41% [100 µM] (active); under `C=C(C[n+]1ccccc1)[C@@H]1CC[C@]2(C(=O)OC)CC[C@]3(C)[C@H](CC[C@@H]4[C@@]5(C)CC[C@H](O)C(C)(C)[C@@H]5CC[C@]43C)[C@@H]12`, 93.5% (inactive).
Under `Clc1ccc2c(NCCNc3nc(-c4ccccc4)cc(-c4ccccc4)n3)ccnc2c1` stands -46.6% (active).
For the compound `CC([C@H]1CCC2C3CCC4C[C@@H](NC=O)CC[C@]4(C)C3CC[C@@]21C)N(C)C` (stereo not given in full), the growth is -61.1% (active).
The figure for `CC[C@H](C)[C@@H]1NC(=O)[C@H](Cc2ccc(O)cc2)N(C)C(=O)[C@H](Cc2ccccc2)NC(=O)CN(C)C(=O)[C@@H]2CCCN2C(=O)[C@@H](Cc2ccccc2)N(C)C(=O)[C@H](CC(C)C)NC1=O` is -24% (active).
For `Clc1ccc2c(c1)C(c1c[nH]c3ccccc13)(c1c[nH]c3ccccc13)CCO2`, the growth is 82% (inactive).
For the compound `Cn1cc(-c2nonc2-c2c[nH]c3ccc(F)cc23)c2cc(Br)ccc21`, the growth was 56.5% (inactive).
As to `Cc1ccc(S(=O)(=O)N2CCC(=O)c3ccccc32)cc1`, the growth is 60.3% (inactive).
On to `N=c1sc(Cc2ccc(Cl)cc2)cn1CC(=O)c1ccc(F)cc1`, for which the growth was 94.8% (inactive).
On to `O=c1cc(N2CCOCC2)oc2c(-c3ccc4c(c3)OCCO4)csc12`, for which the growth was 4.41% (active).
As to `CC[C@@H](C(=O)[C@@H](C)[C@@H](O)[C@H](C)[C@@H]1O[C@@H]([C@@H](CC)C(=O)O)CC[C@@H]1C)[C@H]1OC2(C=C[C@@H](O)[C@]3(CC[C@@](C)([C@H]4CC[C@](O)(CC)[C@H](C)O4)O3)O2)[C@H](C)C[C@@H]1C` (stereo not given in full), the growth is -45.6% (active).
Under `Cn1nc(-c2ccc(Cl)cc2)nc2c(=O)n(C)c(=O)nc1-2` stands -43.2% (active); under `CC(=O)OC[C@H]1OC(Sc2sc(C(=O)c3ccc(C)cc3)c(N)c2-c2nc3ccccc3s2)[C@H](OC(C)=O)[C@@H](OC(C)=O)[C@@H]1OC(C)=O` (stereo not given in full), 80% (inactive); under `COc1cc(-c2nn(-c3cccc(NC(=O)CCN4CCN(c5ccccc5)CC4)c3)cc2-c2ccncc2)ccc1Cl`, 13% (inactive).
Consider `Clc1nc2ccccc2cc1Cn1nnc(Cc2ccccc2)n1`, for which the growth is 87.9% (inactive).
Take `CC(=O)NNC(=S)N/C=C/c1c(C)ccc([N+](=O)[O-])c1[N+](=O)[O-]`: the growth is 99.9% (inactive).
`N#C/C(=C\c1ccc(-c2ccc(Cl)cc2)o1)c1ccc(Cl)cc1`: the growth is 96.1% (inactive).
Consider `Cc1ccc(NC(=S)/N=c2/n(-c3ccccc3)nc3n2CCN3C2=NCCN2)cc1`, for which the growth was 156% (inactive).
`O=C(Nc1ccc(Oc2cccc(Cl)c2)c(Cl)c1)c1cccnn1`: the growth is 89.5% (inactive).
`NC(CSC(c1ccccc1)(c1ccccc1)c1ccc(Cl)cc1)C(=O)O` (stereo not given): the growth was -40.5% (active).
Under `O=C1CCc2c(sc3[nH]c(=S)n(Cc4ccccc4)c(=O)c23)C1` stands 10.9% (inactive); under `CSc1nc(Nc2cccc(NC(=O)CCl)c2)c(C#N)c(-c2cccc([N+](=O)[O-])c2)n1`, 30.3% (inactive).
Turning to `O=C1CSC(c2ccc(O)cc2)N1c1nnc(Cn2cnnc2)o1` (stereo not given), the growth is 59.1% (inactive).

(Values after PubChem BioAssay (NCI).)
